In ChEMBL document CHEMBL4888484, “Replenishing the malaria drug discovery pipeline: Screening and hit evaluation of the MMV Hit Generation Library 1 (HGL1) against asexual blood stage Plasmodium falciparum ,using a nano luciferase reporter read-out” (2022):
The whole screen tested about 150,000 compounds, of which about 540 (0.36%) showed an effect of 50% or more. The full list was thinned out, with strong results kept by preference.

System: Plasmodium falciparum
Test: Primary screen in NF54 nanoGlo assay, in single point, at 2uM, 72h; a lower Z score goes with more inhibition
Assay type: functional, Erythrocyte
Conditions: timepoint 72 hour

SMILES | % Inhibition [%] | Z score
O=C(Cc1c[nH]c2ccccc12)N1CCN(Cc2nnn3c2CO[C@H](c2cccc(F)c2)C3)CC1 | -6 | 0.79
CCC(=O)Nc1ccc(C)c(NC(=O)C2(c3ccccc3)CCN(C)CC2)c1 | -9 | 1.09
CCOc1ccc(NC(=O)CN2CC=C(c3cnn(C)c3)CC2)cc1 | -9 | 0.93
c1cc2c(cc1CCN1CCCC1)CCO2 | -12 | 1.27
CCCS(=O)(=O)Nc1ccc(=O)n2c1[C@@H]1C[C@@H](CN(C(=O)Nc3ccc(F)cc3)C1)C2 | 27 | -3.06
CC(Cc1ccccc1Br)NC(C)c1cccnc1 (configuration not stated) | 2 | -0.27
Cc1ccc2c(c1)CCCN2C(=O)CN1CC=C(c2cnn(C)c2)CC1 | 55 | -3.45
COc1ccc(-c2csc(-n3cc(C4=CCN(CCO)CC4)cn3)n2)cc1 | 50 | -5.49
Cc1ncsc1CN1C[C@@H]2CC[C@H]1CN(Cc1c(C)noc1C)C2 | -5 | 0.89
CN(Cc1ccccc1)C[C@H]1C[N@@]2CC[C@H]1C[C@@H]2CNC(=O)c1ccccc1 | 11 | -1.99
COCCn1ccc(C(=O)NC(C)(C)c2ccc(F)cc2Cl)n1 | 4 | -0.52
Cc1nc(CN2C[C@@H](CO)[C@H](c3ccc(Cl)cc3)C2)co1 | 4 | -0.83
CCOc1ccccc1NC(=O)CN1CC=C(c2cnn(C)c2)CC1 | -1 | 0.1
Cc1ccc(CNc2ncnc3[nH]ncc23)c(-n2cc(Cl)cn2)n1 | 12 | -2.28
COc1ccc2c(c1)OC[C@@]1(C(=O)O)CN(CCC(F)(F)F)C[C@@H]21 | 3 | -0.33
O=C(c1ccccc1)c1cc(Cl)ccc1NC(=O)C1CCN(C(=O)c2ccco2)CC1 | 1 | -0.14

SMILES | % Inhibition [%] | Z score
CC(C)(N)Cc1ccc(C(F)(F)F)cc1 | 1 | -0.09
O=C(CNc1ccc(Cl)c(F)c1)N1CCC2(CC1)OCCO2 | 28 | -3.19
c1cc2c(c(-c3cnccn3)c1)CCNC2 | -4 | 0.84
O=C(Cc1ccc(O)c(F)c1)N1C[C@H]2c3ccccc3OC[C@@]2(C(=O)O)C1 | -2 | 0.24
Cc1cc(C(=O)NC2CC2)nn1[C@@H](C)C1CC1 | -5 | 0.91
CN1CC[C@]2(CCN(c3ccnc4ccsc34)C2)C1 | 98 | -10.65
Cc1cnc(N2C[C@H]3CN(C)C[C@H]3C2)c(Br)c1 | -1 | 0.19
O=C(NCc1ccccc1)N1Cc2ccccc2-n2cccc2[C@H]1c1ccccc1 | -9 | 1.11
CCCCOc1ncccc1CNC(=O)C1CN2CCCC2CO1 (configuration not stated) | -1 | 0.09
Clc1cccc2c(N3CC[C@]4(CCNC4)C3)ccnc12 | 23 | -3.12
COCCn1ccc(C(=O)N[C@H]2CCc3nc(C(C)C)nn3C2)n1 | 71 | -11.17
C=CCCC(CN1C[C@H]2CC=CC[C@H]2C1)Oc1ncc(F)cn1 (some centres not stated) | 75 | -13.95
C=CCCC(CN1C[C@H]2CC=CC[C@H]2C1)Oc1ncccn1 (some centres not stated) | -8 | 1.33
Cc1oncc1C(=O)N1C[C@H](c2cc(F)cc(F)c2)[C@@H]2[C@H]1C1CCN2CC1 | -4 | 0.74
CN(C(=O)CCC(F)(F)F)C1CC2CCC(C1)N2 (configuration not stated) | -19 | 1.62
